Data published in PubChem BioAssay (EPA / NIEHS).
Where “and” joins values, the source holds several entries; their conditions need not be identical. Equal entries are not always repeated. Inconclusive results are not listed. The source holds several records for some structures; these can differ, active in one and inactive in another. Calls of active or inactive are those of the source. The calls were made as follows, unless noted: active = hit-call score of the fitted dose curve at least 0.9, where 1 is the maximum; inactive = score below 0.9.

Experiments:
[1] = CCTE_Shafer_MEA_acute_AB: CCTE's Alamar Blue Assay for Cytotoxicity in the Neural Acute Assay, Shafer Lab (AID 2284069; active = hit-call score of the fitted dose curve at least 0.9, where 1 is the maximum;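 also: active compounds lower the viability signal compared with DMSO wells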)
Outline: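 Cytotoxicity endpoint for acute MEA exposures of primary rat cortical neurons on day 13 or 15. Resazurin reduction is read fluorescently at 544/590 nm, with DMSO as the negative-control baseline.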

[2] = CCTE_Shafer_MEA_acute_LDH: CCTE's Lactate Dehydrogenase Assay for Cytotoxicity in the Neural Acute Assay, Shafer Lab (AID 2284086; active = hit-call score of the fitted dose curve at least 0.9, where 1 is the maximum;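 also: active means LDH release rises above DMSO vehicle level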)
Outline: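 Primary rat cortical neurons on 48-well MEA plates, treated on day 13 or 15 post-plating. After the 40-min recording with compound, medium LDH release was read by absorbance at 490 nm. Gain of signal was fitted against DMSO negative control.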

[3] = CCTE_Shafer_MEA_dev_per_burst_interspike_interval: CCTE's Neural Network Formation Assay for Burst Interspike Interval, Shafer Lab (AID 2284044);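 also: mean spike spacing inside bursts as AUC over recordings on days 5 7 9 12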;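 as to AC50: potency for a decrease of within-burst interspike interval below DMSO level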
Outline: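 Mean interspike interval within single-electrode bursts, averaged over bursting electrodes, from rat cortical cultures on MEA plates recorded on days 5, 7, 9 and 12. Continuous compound exposure from plating; trapezoidal AUC fitted downward relative to DMSO.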

[4] = CCTE_Shafer_MEA_dev_burst_duration_mean: CCTE's Neural Network Formation Assay for Mean Burst Duration, Shafer Lab (AID 2284045);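 as to AC50: curve fitted for loss meaning shorter burst duration than DMSO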
Outline: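 Primary rat cortical neurons on 48-well 16-electrode MEA plates, exposed from day 0 with renewal at DIV 5 and 9; spontaneous activity recorded on days 5, 7, 9, 12. Well-mean burst duration across bursting electrodes, collapsed as trapezoidal AUC; DMSO baseline.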

[5] = CCTE_Shafer_MEA_dev_interburst_interval_mean: CCTE's Neural Network Formation Assay for Mean Interburst Interval, Shafer Lab (AID 2284046);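 also: well-mean interburst interval of bursting electrodes as AUC over four recording days; curve fitted for decrease in interburst interval relative to DMSO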
Outline: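 Network formation assay in primary rat cortical cultures, exposed from DIV 0 to 12. Mean interburst interval per well, integrated as AUC over four recordings.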

[6] = CCTE_Shafer_MEA_dev_inter_network_spike_interval_mean: CCTE's Neural Network Formation Assay for Mean Inter-network Spike Interval, Shafer Lab (AID 2284047)
Outline: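 Compound was given at plating to primary rat cortical neurons and renewed with full medium changes on DIV 5 and 9. Extracellular activity was recorded on days 5, 7, 9, 12; AUC values were fitted for loss relative to DMSO control.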

[7] = CCTE_Shafer_MEA_dev_network_spike_number: CCTE's Neural Network Formation Assay for Number of Network Spikes, Shafer Lab (AID 2284048);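 also: synchronized bursts across electrodes counted on days 5 7 9 12 and integrated as AUC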;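 as to AC50: fit as a loss of signal meaning fewer network spikes than DMSO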
Outline: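 Primary rat cortical neurons on PEI/laminin 48-well MEA plates, dosed from plating day 0 for 12 days, renewed at DIV 5 and 9. Network spike counts recorded DIV 5, 7, 9, 12, collapsed as trapezoidal AUC; DMSO baseline.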

[8] = CCTE_Shafer_MEA_dev_network_spike_peak: CCTE's Neural Network Formation Assay for Mean Number of Electrodes in Network Spike, Shafer Lab (AID 2284049);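 as to AC50: fitted for loss of signal meaning fewer electrodes in network spikes than DMSO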
Outline: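 Network-spike peak electrode count from recordings on days 5, 7, 9 and 12 was combined as trapezoidal area under the curve. Rat cortical cultures were treated continuously from plating, with compound renewed at each feed (DIV 5, 9); fits versus DMSO.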

DIO2 (gene 1734) = assay: CCTE_GLTED_hDIO2: CCTE's human Deiodinase 2 (DIO2) Inhibition Assay, Great Lakes Toxicology and Ecology Division (GLTED) Lab (AID 2284050; active = hit-call score of the fitted dose curve at least 0.9, where 1 is the maximum)
Outline: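 Cell-free human DIO2 enzyme was incubated with test chemical for 3 h; iodide liberated from substrate was then quantified by the Sandell-Kolthoff reaction (absorbance), run in triplicate. Loss of signal versus DMSO baseline indicated inhibition.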

[9] = CCTE_Shafer_MEA_dev_spike_duration_mean: CCTE's Neural Network Formation Assay for Mean Spike Duration, Shafer Lab (AID 2284051);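 also: mean network spike duration pooled as area under curve over DIV 5 to 12 recordings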;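 as to AC50: potency for a decrease in mean network spike duration versus DMSO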
Outline: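 With DMSO as baseline, loss of mean network spike duration was scored from extracellular recordings of rat cortical neurons on MEA plates. Exposure spanned plating to DIV 12; the four recording days were collapsed into one AUC value.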

[10] = CCTE_Shafer_MEA_dev_network_spike_duration_std: CCTE's Neural Network Formation Assay for Standard Deviation of Network Spike Duration, Shafer Lab (AID 2284052);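 also: area under curve of spike duration SD across recording days 5 to 12; hits are decreases in network spike duration SD versus DMSO vehicle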
Outline: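 Developing networks of rat cortical neurons were exposed over twelve days in vitro on 48-well MEA plates. Trapezoidal AUC of recordings (DIV 5–12) was analysed for signal loss relative to DMSO vehicle.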

[11] = CCTE_Shafer_MEA_dev_per_network_spike_spike_number_mean: CCTE's Neural Network Formation Assay for Mean Number of Spikes in a Network Spike, Shafer Lab (AID 2284053);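 as to AC50: fitted as decrease in spikes per network spike relative to DMSO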
Outline: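 First, rat cortical cells (1.5 x 10^5/well) were seeded onto MEA wells; second, dosing began at plating and was refreshed on DIV 5 and 9; finally, network-spike spike counts across DIV 5–12 were summarized as AUC.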

[12] = CCTE_Shafer_MEA_dev_per_network_spike_spike_percent: CCTE's Neural Network Formation Assay for Percent of Spikes in a Network Spike, Shafer Lab (AID 2284054)
Outline: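 Rat primary cortical neurons were grown on 48-well MEA plates (16 electrodes/well), exposed from plating day 0 through day 12, with treatment renewed on DIV 5 and 9. Percent of spikes within 0.05 s network-spike peaks was measured, summarised as AUC across days 5, 7, 9, 12.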

[13] = CCTE_Shafer_MEA_dev_LDH: CCTE's Lactate Dehydrogenase Assay for Cytotoxicity in the Neural Network Formation Assay, Shafer Lab (AID 2284068; active = hit-call score of the fitted dose curve at least 0.9, where 1 is the maximum;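 also: exposure for twelve days from plating with re-dosing on DIV 5 and 9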)
Outline: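 Developing rat cortical networks on MEA plates are exposed to compound for 12 days from plating. LDH activity is measured spectrophotometrically, with DMSO as baseline.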

[14] = CCTE_Shafer_MEA_dev_AB: CCTE's Alamar Blue Assay for Cytotoxicity in the Neural Network Formation Assay, Shafer Lab (AID 2284083; active = hit-call score of the fitted dose curve at least 0.9, where 1 is the maximum;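 also: resazurin reduction fluorescence as viability of cultured neurons; twelve days of exposure from plating with re-dosing on DIV 5 and 9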)
Outline: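 Cytotoxicity companion to the developmental MEA: primary rat cortical neurons, 12-day exposure starting day 0, compound refreshed DIV 5 and 9; resazurin fluorescence, fitted against DMSO vehicle.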

[15] = CCTE_Shafer_MEA_dev_mutual_information_norm: CCTE's Neural Network Formation Assay for Mutual Information Normalization, Shafer Lab (AID 2284091);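 as to AC50: mutual information between electrodes summarised as area under curve across four recording days; potency is for a decrease in mutual information relative to DMSO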
Outline: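 Primary rat cortical neurons on PEI-coated 48-well MEA plates, 1.5 x 10^5 cells/well, exposed from day 0 through day 12 with re-dosing at DIV 5 and 9. Mutual information between electrodes recorded days 5, 7, 9, 12; trapezoidal AUC, loss-of-signal fit versus DMSO.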

[16] = CCTE_Shafer_MEA_dev_correlation_coefficient_mean: CCTE's Neural Network Formation Assay for Mean Correlation Coefficient, Shafer Lab (AID 2284093);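 as to AC50: well mean pairwise spike train correlation integrated as AUC over recording days 5 to 12; potency fitted for loss of correlation relative to DMSO vehicle wells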
Outline: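 Extracellular firing from rat cortical networks on 48-well MEAs, DMSO-referenced, negative fitting direction. Compound present from plating to DIV12; mean pairwise correlation per well integrated over DIV5–12 recordings by trapezoidal AUC.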

[17] = UKN2_HCS_IMR90_neural_migration: University of Konstanz (UKN) Leist Lab Neural Crest Cell Migration Assay in human induced IMR90 Pluripotent Stem Cells (UKN2) (AID 2284204); settings: actives raise or lower the signal
Outline: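 iPSC-derived IMR90 neural crest cells seeded around stoppers on PLO/laminin/fibronectin; migration started in N2-S medium with EGF/FGF, compounds added after 24 h for 24 h. Migration into cell-free area imaged after calcein-AM/Hoechst staining; bidirectional fit versus DMSO.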

[18] = UKN5_HCS_SBAD2_cell_viability: Viability Assessment in the University of Konstanz (UKN) Leist Lab Neurite Outgrowth Assay in human iPSC-derived immature Dorsal Root Ganglia Neurons (UKN5) (AID 2284056)
Outline: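 iPSC-derived immature peripheral neurons (SBAD2) seeded on Matrigel with CHIR99021, SU5402 and DAPT, dosed 1 h later for 24 h. Viability from Hoechst H-33342 and calcein-AM live staining, high-content imaging; bidirectional fit versus DMSO.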

[19] = UKN5_HCS_SBAD2_neurite_outgrowth: University of Konstanz (UKN) Leist Lab Neurite Outgrowth Assay in human iPSC-derived immature Dorsal Root Ganglia Neurons (UKN5) (AID 2284070); settings: actives raise or lower the signal
Outline: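 Human iPSC-derived immature DRG neurons (SBAD2) on Matrigel with CHIR99021 (1.5 uM), SU5402 (5 uM), DAPT (5 uM); compounds added 1 h post-seeding for 24 h. Calcein-AM neurite area imaged; bidirectional fit vs DMSO.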

Measured: AC50

CC(C)CCCCCCOC(=O)CCCCC(=O)OCCCCCCC(C)C
inactive: [1] | [2]

c1ccc2cc3c(ccc4ccccc43)cc2c1
active: [8] 10 µM | DIO2 (gene 1734) 70 µM
not listed: [1] | [2] | [17] | [18] | [19]
inactive: all other assays above

OCCC(F)(F)C(F)(F)C(F)(F)C(F)(F)C(F)(F)C(F)(F)C(F)(F)C(F)(F)F
active: [8] 24.2 µM | [13] 28.5 µM | [16] 23.4 µM
not listed: DIO2 (gene 1734) | [17] | [18] | [19]
inactive: all other assays above

Cc1oc(-c2ccccc2)nc1CCOc1ccc(C[C@H](Nc2ccccc2C(=O)c2ccccc2)C(=O)O)cc1
active: DIO2 (gene 1734) 46.1 µM

CN(C)C=O
inactive: [1]

CC(O)CO (centres undefined)
not listed: [1] | [2] | DIO2 (gene 1734) | [13] | [17] | [18] | [19]
inactive: all other assays above

CCc1ccc(CCOc2ccc(CC3SC(=O)NC3=O)cc2)nc1 (centres undefined)
inactive: [1]

CCCCCCCCCCCCCC[N+](C)(C)C
active: DIO2 (gene 1734) 24.7 µM

CC[C@H](c1ccc(O)cc1)[C@@H](CC)c1ccc(O)cc1
inactive: [2]

Oc1cc2ccccc2c2ccccc12
active: [1] 8 µM

CC(=O)NC1(c2cccc(F)c2)CCN(CC[C@@]2(c3ccc(Cl)c(Cl)c3)CN(c3ccccc3)C(=O)CO2)CC1
active: DIO2 (gene 1734) 82.6 µM
inactive: [1] | [2]

CC#C[C@]1(O)CC[C@H]2[C@@H]3CCC4=CC(=O)CCC4=C3[C@@H](c3ccc(N(C)C)cc3)C[C@@]21C
active: [3] 4.01 µM and 5.66 µM | [4] 2.98 µM | [5] 2.69 µM | [7] 8.75 µM | [8] 2.53 µM and 22.2 µM | [9] 4.55 µM and 21.8 µM | [10] 8.66 µM | [11] 1.38 µM and 15 µM | [12] 3.55 µM and 23.1 µM | [13] 16.4 µM and 25.1 µM | [14] 16.5 µM and 25.4 µM | [15] 1.07 µM and 11.7 µM | [16] 6.26 µM and 22.2 µM | [17] 9.67 µM and 5.64 µM
inactive: [4] | [5] | [6] | [7] | [10] | [1] | [2]

OC1CCC(C2CCCCC2)CC1 (centres undefined)
inactive: [1] | [2]

Cc1cc(CCN2CCN(c3nsc4ccccc34)CC2)cc2c1NC(=O)CC2(C)C
inactive: [1] | [2]

CCC(=C(c1ccc(O)cc1)c1ccc(OCCN(C)C)cc1)c1ccccc1
inactive: [1] | [2]
active: DIO2 (gene 1734) 35.2 µM

CN1CCC[C@H]1c1cccnc1
active: [11] 6.37 µM
not listed: [2] | DIO2 (gene 1734) | [13] | [14]
inactive: all other assays above
